Data from ChEMBL document CHEMBL4808148, “HDAC6 screening dataset using tau-based substrate in an enzymatic assay yields selective inhibitors and activators” (2021).
The campaign covered roughly 5,600 compounds. About 390 (7%) showed an effect of 50% or more. Only a selection was taken, and strong results are over-represented in it overall.

Key:
[1] = molecular target: T1, Protein deacetylase HDAC6 (Homo sapiens) (UniProt Q9UBN7); conditions: at 10 µM
T1 sequence (whole entry): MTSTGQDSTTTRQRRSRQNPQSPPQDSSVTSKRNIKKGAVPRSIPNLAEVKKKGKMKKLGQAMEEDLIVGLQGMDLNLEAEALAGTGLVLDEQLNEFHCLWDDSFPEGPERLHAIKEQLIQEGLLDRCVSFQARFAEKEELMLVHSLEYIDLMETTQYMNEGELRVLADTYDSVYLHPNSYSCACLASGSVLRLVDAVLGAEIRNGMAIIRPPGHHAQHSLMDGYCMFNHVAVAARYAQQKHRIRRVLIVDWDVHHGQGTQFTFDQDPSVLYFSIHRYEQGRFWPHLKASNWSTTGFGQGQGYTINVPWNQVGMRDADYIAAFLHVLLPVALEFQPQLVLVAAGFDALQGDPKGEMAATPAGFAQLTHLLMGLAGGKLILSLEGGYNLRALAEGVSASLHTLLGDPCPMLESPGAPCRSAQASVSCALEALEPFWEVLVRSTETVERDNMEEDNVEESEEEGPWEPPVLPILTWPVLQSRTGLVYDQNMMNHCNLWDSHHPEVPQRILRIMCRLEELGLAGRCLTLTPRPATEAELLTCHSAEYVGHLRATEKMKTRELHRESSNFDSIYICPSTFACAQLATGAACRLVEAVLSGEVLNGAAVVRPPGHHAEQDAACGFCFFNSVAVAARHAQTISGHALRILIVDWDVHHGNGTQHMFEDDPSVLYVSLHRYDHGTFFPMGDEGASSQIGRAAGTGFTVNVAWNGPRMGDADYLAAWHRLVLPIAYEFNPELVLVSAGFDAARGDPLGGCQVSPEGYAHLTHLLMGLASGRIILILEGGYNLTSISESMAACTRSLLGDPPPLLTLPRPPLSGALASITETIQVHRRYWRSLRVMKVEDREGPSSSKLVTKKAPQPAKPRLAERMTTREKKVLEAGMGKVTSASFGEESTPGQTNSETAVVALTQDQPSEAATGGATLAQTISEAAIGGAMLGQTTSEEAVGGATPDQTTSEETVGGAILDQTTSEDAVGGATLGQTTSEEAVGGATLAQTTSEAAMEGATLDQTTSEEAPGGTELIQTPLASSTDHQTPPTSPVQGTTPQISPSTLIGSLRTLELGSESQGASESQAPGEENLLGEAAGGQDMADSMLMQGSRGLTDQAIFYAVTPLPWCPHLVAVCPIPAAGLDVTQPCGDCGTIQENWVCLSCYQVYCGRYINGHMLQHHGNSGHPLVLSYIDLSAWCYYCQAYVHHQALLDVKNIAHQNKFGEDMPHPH

[2] = molecular target: Protein deacetylase HDAC6 (Homo sapiens) (UniProt Q9UBN7); conditions: at 10 µM; remark: listed apart in the source

Row | Molecule | inhibition [1] | inhibition [2]
1 | Cn1cncc1[C@@](N)(c1ccc(Cl)cc1)c1ccc2c(c1)c(-c1cccc(Cl)c1)cc(=O)n2C | -5.64% | 
2 | OC[C@H]1O[C@H](O[C@H]2O[C@H](CO)[C@@H](O)[C@H](O)[C@H]2O)[C@H](O)[C@@H](O)[C@@H]1O | -9.27% | 
3 | O=C1C=Cc2cc(Br)ccc2C1=O | 48.5% | 
4 | CCCN(CCC)C(=O)Cc1c(-c2ccc(Cl)cc2)nc2ccc(Cl)cn12 | -6.78% | 
5 | CC1=CC(=C(c2ccc(N)cc2)c2ccc(N)cc2)C=CC1=N | 57.5% | 
6 | Cc1cccc(/C=N/Nc2cc(N3CCOCC3)n3nc(-c4ccncc4)cc3n2)c1 | -1.46% | 
7 | C=C1C(=O)O[C@@H]2[C@H]3C(C)=CC[C@@]34O[C@@]4(C)CC[C@@H]12 | 51% | 
8 | Nc1nc(Nc2ccc3c(c2)CC[C@@H](N2CCCC2)CC3)nn1-c1cc2c(nn1)-c1ccccc1CCC2 | 2.38% | 
9 | Nc1nonc1/C(=N/O)Nc1ccc(F)c(Cl)c1 | 6.27% | 
10 | N#CC[C@@H](C1CCCC1)n1cc(-c2ncnc3[nH]ccc23)cn1 | -2.44% | 
11 | CC(C)(C)C(=O)OCC(=O)[C@H]1CC[C@H]2[C@@H]3CCC4=CC(=O)CC[C@]4(C)[C@H]3CC[C@]12C | 23.8% | 
12 | N[C@H](C(=O)O)[C@@H]1CC(Cl)=NO1 | 2.38% | 
13 | O=C1CC(=O)c2c(Cl)c(Cl)c(Cl)c(Cl)c21 | -2.09% | 
14 | MERBROMIN, CHEMBL3833381 |  | 65.3%
15 | CCCCCCCCCCCCCCCC(=O)OCCC1CCN(CCCN2c3ccccc3Sc3ccc(S(=O)(=O)N(C)C)cc32)CC1 | 9.91% | 
16 | CC(=O)Nc1ccc(C(=O)NC(C)(C)C)cc1 | 9.15% | 
17 | O=C(CC1CC(c2ccc(F)cc2F)=NO1)N1CCOCC1 (racemic) | 99.4% | 
18 | NC/C(=C/F)CCc1ccc(F)cc1 | 46.9% | 
19 | CC(C)C(=O)SCCCCC[C@H](NC(=O)OC(C)(C)C)C(=O)NC12CC3CC(CC(C3)C1)C2 | 52% | 

Row | Molecule | inhibition [1] | inhibition [2]
20 | CC(C(=O)O)c1ccc2c(c1)Cc1ccccc1-2 (configuration not stated) | 63.7% | 
21 | Cc1cc2sc(NC(=O)Cc3ccccc3)nc2cc1Cl | 19.7% | 
22 | O=S(=O)(c1ccccc1F)N1CCOc2c(N3CCNCC3)cccc21 | 3.08% | 
23 | Cc1cc(C(=O)Nc2cccc(C(=O)Nc3cccc(C(F)(F)F)c3)c2)on1 | 16.4% | 
24 | CC(C)[C@@H]1C(=O)N(S(C)(=O)=O)[C@@H]2CCN(C(=O)/C=C/CN3CCCCC3)[C@H]21 | -9.25% | 
25 | CCS(=O)(=O)N(Cc1cccnc1)c1cccc(-c2ccc(C#N)cc2)c1 | 17% | 
26 | CCC(CC)C(c1ccc(Nc2nc3ccccc3s2)cc1)n1cncn1 (configuration not stated) | 11.9% | 
27 | C[C@]12CCC(=O)C[C@@H]1CC[C@@H]1[C@@H]2CC[C@]2(C)[C@@H](O)CC[C@@H]12 | 6.85% | 
28 | Cc1nc2ccc(-n3ncc(C(=O)c4cc5ccccc5[nH]4)c3N)cc2[nH]1 | 100% | 
29 | O=C(Nc1ccc(C(F)(F)F)cn1)N1CCN(c2ncccc2C(F)(F)F)CC1 | -6.44% | 
30 | O=C(Nc1cnc(Cl)nc1)c1ccc(F)c(F)c1 | 8.67% | 
31 | CC(C)CN(C[C@@H](OP(=O)(O)O)[C@H](Cc1ccccc1)NC(=O)O[C@H]1CCOC1)S(=O)(=O)c1ccc(N)cc1 | 7.63% | 
32 | CSc1nc(N)cc(Oc2ccc(-c3nnc(Nc4cccc(C(F)(F)F)c4)[nH]3)cc2)n1 | 10.4% | 
33 | N=C(NCCC[C@H](N)C(=O)O)N[N+](=O)[O-] | 104% | 
34 | Nc1nccc(Oc2ccc(NC(=O)c3cn(COP(=O)(O)O)cc(-c4ccc(F)cc4)c3=O)cc2F)c1Cl | 21.9% | 
35 | O=C1N=C(N2CCOCC2)CN1c1ccc(Cl)cc1 | 8.65% | 
36 | COc1cccc(CN2C[Si](C)(C)O[Si](C)(C)C2)c1 | 9.47% | 
37 | O=C1c2cccc(O)c2C(=O)c2c(O)cc(CO)cc21 | 53.1% | 
38 | CCC[C@@H]1CC(=O)N([C@@H](CC)C(N)=O)C1 | 29.1% | 

Row | Molecule | inhibition [1] | inhibition [2]
39 | C#CCC(Cc1cnc2nc(N)nc(N)c2n1)c1ccc(C(=O)N[C@@H](CCC(=O)O)C(=O)O)cc1 (some centres not stated) | 30% | 
40 | C(=C\c1ccccc1)/CN1CCN(CCOC(c2ccccc2)c2ccccc2)CC1 | -6.12% | 
41 | CC(=O)Oc1c(C)cccc1C(=O)O | 17% | 
42 | OCCn1cc(-c2ccc3c(c2)CC/C3=N\O)c(-c2ccncc2)n1 | -0.22% | 
43 | NC1=NC(=O)N([C@H]2C[C@H](O)[C@@H](CO)O2)CN1 | 19.8% | 
44 | CCCCN1[C@@H]2CC[C@H]1C[C@@H](OC(c1ccc(F)cc1)c1ccc(F)cc1)C2 | 7.33% | 
45 | CC(C)(C)NCC(O)COc1cc(Cl)ccc1Cl (configuration not stated) | 2.55% | 
46 | CCNC1=Nc2ccc(Cl)cc2C(C)(c2ccccc2)O1 (configuration not stated) | 3.39% | 
47 | Cc1cccc(C(=O)O)c1O | 35.8% | 
48 | N#Cc1ccc2[nH]c(O)c(-c3ccc(CN4CCOCC4)cn3)c2c1 | 11.3% | 
49 | COc1ccc(C(=O)Nc2c(Cl)cncc2Cl)cc1OC1CCCC1 | 8.11% | 
50 | O=C(OCCN1CCOCC1)c1cccnc1Nc1cccc(C(F)(F)F)c1 | 62% | 
51 | CC(=O)N1CCC(NC(=O)c2ccc(F)cc2)CC1 | 13.7% | 
52 | CC(C)(C)Nc1nc(Nc2ccc(C(N)=O)cc2)cc(N)c1C#N | 26.8% | 
53 | O=C([O-])[C@H]1O[C@H](O)[C@H](O)[C@@H](O)[C@@H]1O.[Na+] | 1.38% | 
54 | CC(C)OC(=O)CNC(=O)[C@H](CS)NC(=O)CC[C@H](N)C(=O)O | 45.1% | 
55 | Cc1ccc(-c2csc(NC(=O)c3ccccc3)n2)c(C)c1 | 61.3% | 
56 | Cc1ncc([N+](=O)[O-])n1CC(O)CN1CCOCC1 (configuration not stated) | -5.36% | 
57 | O=C(Nc1cccc(C(F)(F)F)c1)Nc1ccc(Br)cc1-c1nnn[nH]1 | -9.24% | 
